Only some compounds are listed: those with a hit (about 11% of all), similar ones and a draw of the others.
BAZ2B inh: blocks human BAZ2B. Q9UIF8. AlphaScreen BAZ2B-H3K14Ac peptide displacement. Potency, µM (highest dose often 114 µM), for inactives: top-dose activity change, negative = inhibition, hits mostly inhibitors. 360,000 compounds, 4.4% hits; further: potency means the concentration at half of the fitted maximal effect; on the % scale 0 is the no-effect control and ±100 the full control effect; nearly all actives have a fitted effect of over 60% in size
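Compounds, titrated to a top concentration of 110 uM, were incubated 30 min at room temperature with preformed BAZ2B/acetyl-K14 H3 peptide complex (50 nM each). Proximity signal was measured by AlphaScreen after 20 min with beads.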
PI5P4Ka inh: PI5P4K alpha (human) kinase inhibition; max response, %; P48426; PI5P4Kalpha enzyme, ADP-Glo luminescence, 60 min; active compounds read low; AID 652105; 330,000 compounds, 1.2% hits; active means max response of -50% or lower; inconclusive means between -30% and -50%; inactive means -30% or higher; further: value at the top dose of about 77 µM; on the % scale 0 is the no-effect control and ±100 the full control effect
Target sequence (P48426 whole entry, looked up): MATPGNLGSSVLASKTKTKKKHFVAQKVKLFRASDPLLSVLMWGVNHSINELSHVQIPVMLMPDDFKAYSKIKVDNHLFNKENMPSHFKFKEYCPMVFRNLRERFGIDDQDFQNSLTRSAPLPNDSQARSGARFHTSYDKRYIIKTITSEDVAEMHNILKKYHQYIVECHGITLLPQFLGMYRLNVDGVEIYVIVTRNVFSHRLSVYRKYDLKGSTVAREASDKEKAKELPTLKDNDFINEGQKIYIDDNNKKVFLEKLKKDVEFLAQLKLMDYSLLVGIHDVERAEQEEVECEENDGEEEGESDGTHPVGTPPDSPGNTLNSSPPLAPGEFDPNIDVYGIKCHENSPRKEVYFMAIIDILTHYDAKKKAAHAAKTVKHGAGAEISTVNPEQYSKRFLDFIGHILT
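ADP-Glo luminescence end-point read after a 60 min room-temperature kinase reaction of PI5P4Kalpha plus substrate, initiated with ATP at 5 microM final. Buffer: 0.038 M HEPES pH 7.4, EGTA, 0.1% CHAPS, 5% DMSO.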
G9a block: G9a (human) methyltransferase inhibition | Q96KQ7 | G9a H3K9 monomethylation, AlphaScreen, 2 h | Potency, µM (highest dose often 102 µM), without a hit: top-dose activity, negative = inhibition, usual class: inhibitors | 350,000 compounds, 8.8% hits | AID 504332; further: potency means the concentration at half of the fitted maximal effect; on the % scale 0 is the no-effect control and ±100 the full control effect; nearly all actives have a fitted effect of over 75% in size
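Using a bead-based AlphaScreen, monomethylated H3K9 product from 2 h room-temperature reactions (G9a 20 nM, peptide 500 nM, SAM 20 uM) was detected with 0.5 ug/mL rabbit anti-H3K9me1 antibody.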
JMJD2A Tudor: blocks the human JMJD2A Tudor domain; 390,000 compounds, 4.4% hits; AID 504339; O75164; Potency, µM (top dose mostly 114 µM), without a hit: at the highest dose activity change, negative = inhibition, usual class: inhibitors; AlphaScreen JMJD2A-Tudor / H3K4me3 peptide binding; further: potency means the concentration at half of the fitted maximal effect; on the % scale 0 is the no-effect control and ±100 the full control effect; nearly all actives have a fitted effect of over 50% in size
HP1b chromo inh: inhibitors of HP1-beta chromodomain binding to methylated histone tails; P83916; AID 540317; Potency, µM (series often up to 114 µM), for the others: top-dose activity change, negative = inhibition, actives largely listed as inhibitors; 390,000 compounds, 0.56% hits; AlphaScreen HP1-beta / biotin-H3K9me3 peptide binding; further: potency means the concentration at half of the fitted maximal effect; nearly all actives have a fitted effect of over 70% in size
Target sequence (P83916 whole entry, looked up): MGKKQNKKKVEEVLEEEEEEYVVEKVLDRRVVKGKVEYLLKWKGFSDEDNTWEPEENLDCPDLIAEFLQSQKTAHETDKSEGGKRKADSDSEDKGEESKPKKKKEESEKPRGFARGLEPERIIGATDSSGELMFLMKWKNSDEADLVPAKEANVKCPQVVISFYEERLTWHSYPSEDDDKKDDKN
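Compound inhibition of the preformed complex between 50 nM HP1-beta and 50 nM biotinylated H3K9me3 peptide was read by AlphaScreen. Buffer was PBS pH 7.4 with 0.01% Tween-20. Incubations ran 30 min at room temperature, with 10 ug/mL donor/acceptor beads.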
L3MBTL1 inh: blocks human L3MBTL1. AID 485360. AlphaScreen L3MBTL1–H3K9me1 peptide binding. Potency, µM (top dose mostly 57.1 µM), for inactives: at the highest dose activity, negative = inhibition, actives largely listed as inhibitors. 230,000 compounds, 0.66% hits; further: potency means the concentration at half of the fitted maximal effect; on the % scale 0 is the no-effect control and ±100 the full control effect; nearly all actives have a fitted effect of over 60% in size
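L3MBTL1 (50 nM) pre-complexed 30 min with biotinylated H3(1-15)K9me1 peptide (75 nM), then compounds added for 30 min at room temperature; AlphaScreen streptavidin donor/nickel chelate acceptor beads (10 ug/mL final) read after 30 min dark incubation.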
* marks the source's active call; other numbers are inactive results; u = inconclusive; x = not tested or not shown; ! = not confirmed by another sample; [ ] = another dose, or the depositor's remark. Unless noted, the call rests on the fitted dose curve; in most records, active means well fitted inhibition curve with a large enough effect; inconclusive means small, poorly fitted or top-dose-only effect; inactive means no such curve, though single readings can be large or run the other way.

SMILES	BAZ2B inh	PI5P4Ka inh	G9a block	JMJD2A Tudor	HP1b chromo inh	L3MBTL1 inh
CN(CCOC(=O)c1ccccc1)Cc1ccccc1	2%	3	7%[59 µM]	1%	43%	10%
CCNC(=S)N(Cc1cccs1)Cc1cc2cc(OCC)ccc2[nH]c1=O	4%	-8	22%[59 µM]	-20%	12%	4%
CC1(C)CC(=O)C(N=Nc2cc(S(=O)(=O)N3CCOCC3)ccc2Cl)=C(O)C1	56µM*	-2	50µM*	2%	34%	32µM*
S=c1[nH]nc(-c2ccc(Br)cc2)n1Cc1ccco1	u	-17	0.4µM*	56µM*	-17%	-7%
C[n+]1ccccc1C1CCCC/C1=N\NC(N)=S (stereo not given)	u	-19	16µM*	22µM*	u	x
CCN1CCCC1Cn1cnc2c([nH]c3cccc(Cl)c32)c1=O (stereo not given)	-22%	3	32µM*	-13%	16%	-4%
Cc1ccc(N=Nc2c(N)nn3c(C)cc(C)nc23)cc1	6%	-17	17%[59 µM]	-8%	13%	-7%
CN(C)c1cccc(C(=O)Nc2nc3ccc(S(=O)(=O)N4CCCC4)cc3s2)c1	-6%	x	u	-32%	32%[57 µM]	x
CCOc1ccc(C(=S)NC2CCCCC2)cc1	-20%	x	10µM*	-9%	-20%	-1%
CCOC(=O)c1sc2nc(-c3cccnc3)ccc2c1N	-1%	-2	-40%	-4%	39%	24%
Cn1cccc1-c1cc2n(n1)CCC(=O)N2CCCC(=O)NCc1ccc(F)cc1	-33%	x	-23%[59 µM]	-21%	6%[57 µM]	x
O=S(=O)(Nc1ccc2c(c1)OCCO2)c1c(F)cccc1F	-8%	-7	40µM*	-12%	19%	x
Cc1ccc(-n2c(SCC(=O)OC(C)C)nnc2-c2cnccn2)cc1	11%	0	18%	-14%	4%	5%
CC(=O)c1c(CC(=O)O)[nH]n(-c2nc3ccccc3s2)c1=O	-9%	x	u	79µM*	-4%	x
CC(NC(=O)COC(=O)c1cc([N+](=O)[O-])ccc1N1CCOCC1)c1ccc(F)cc1 (stereo not given)	50µM*	u	u	u	9%	-9%
Cc1ccccc1CN1C(=O)c2ccccc2Sc2ccc(C(=O)NCc3ccccc3)cc21	-8%	x	-4%[59 µM]	-17%	23%	x
Cc1ccc(NC(=O)c2ccc3snnc3c2)cc1Cl	-16%	x	10%[59 µM]	-2%	40%	x
Cc1cc(N2CCN(c3cccc(C)c3C)CC2)n2cnnc2n1	u	x	-21%[59 µM]	-22%	21%	x
Cc1ccc(C(OCC(O)CNC(CO)C(O)c2ccc([N+](=O)[O-])cc2)c2ccccc2)cc1 (stereo not given)	50µM*	7	13µM*	40µM*	u	x
CC1CC(C)CN(C(=O)CSc2nnc(-c3ccc(F)cc3)o2)C1 (stereo not given)	-6%	-8	71µM*	-6%	21%	x
O=C(c1ccncc1)N1CCC2(CCCN(c3cccc(-c4ccccc4)c3)C2)CC1	x	x	0%[12.7 µM]	x	x	x
Cc1ccc(S(=O)(=O)C(CNC(=O)COc2ccccc2)c2cccs2)cc1 (stereo not given)	u	x	11µM*	25µM*	20µM*	x
OC(COc1cccc2ccccc12)CN1CCN(c2ccc(Cl)cc2)CC1 (stereo not given)	u	33	45µM*	u	14%	x
Cc1cccc(OCc2n[nH]c(=S)n2Cc2ccccc2)c1	-26%	-14	18µM*	u	-11%	-12%
Cc1ccc2nc(-c3ccc(NC(=O)COC(=O)c4ccc(Br)o4)cc3)sc2c1	-2%	-1	-1%[59 µM]	-10%	30%	-1%
SMILES	BAZ2B inh	PI5P4Ka inh	G9a block	JMJD2A Tudor	HP1b chromo inh	L3MBTL1 inh
Cc1cc2ccccn2c1C(C[N+](=O)[O-])c1ccc(N(C)C)cc1 (stereo not given)	8.9µM*	5	10µM*	11µM*	u	-18%
N#CCSc1nnc(-c2sc3ccccc3c2Cl)o1	5%	-13	12%[59 µM]	-18%	22%	-1%
CC1CCN(S(=O)(=O)c2ccc3c(c2)N(CC(=O)NCCc2ccc(Cl)cc2)C(=O)CO3)CC1	-2%	x	-29%[59 µM]	-5%	41%	x
COC(=O)c1[nH]c(C)c(/C(O)=C2\C(=O)C(=O)N(CCN3CCOCC3)C2c2ccco2)c1C (stereo not given)	0%	7	50µM*	-30%	17%	10%
O=C(CNC(=O)c1ccccc1)OCc1cc(=O)n2nc(C3CC3)sc2n1	-5%	x	12%[59 µM]	-24%	-15%	x
O=C(OCC#CCSc1nnc(-c2cccc3ccccc23)o1)c1cc(F)c(F)c(F)c1	x	x	x	21%	x	x
CSCCC1COC(c2cccs2)=N1 (stereo not given)	x	1	0.89µM*	-22%	14%	x
CCc1ccc(OCc2n[nH]c(=S)n2C(C)CCCC(C)C)cc1 (stereo not given)	-27%	19	8%	-22%	34%	-9%
CC(NC(=O)Cn1c(=O)oc2cc(S(=O)(=O)NCc3ccccc3)ccc21)c1ccccc1 (stereo not given)	-12%	x	7%[59 µM]	-23%	15%	x
CC1CN(C2CCN(C(=O)c3cccc(Cl)c3)CC2)CC(C)O1 (stereo not given)	-32%	0	91%[59 µM]	8.9µM*	u	-6%
COc1ccc(NC(=S)Nc2ncccc2C)cc1OC	u	1	22µM*	u	u	-17%
O=C(CN1CCCCC1)Nc1c2c(nc3ccccc13)N(c1ccccc1)CC2	56µM*	1	14µM*	u	u	2%
CCOc1ccc(-c2nnc3ccc(SCC(=O)Nc4nc5ccc(C)cc5s4)nn23)cc1	2%	-7	45µM*	-7%[57.1 µM]	52%	7%
Cc1ccccc1-c1nn[nH]n1	2%	x	-10%	-23%	26%	x
Cc1ccc(N2CCN(C(=O)c3ccccc3NC(=O)c3ccccc3C(=O)O)CC2)cc1	-36%	-1	56µM*	-20%	24%	-6%
NC(=O)c1ccc2c(c1)S(=O)(=O)c1ccccc1C2=O	9%	-7	-1%[2.33 µM]	-12%	38%	63%
Oc1ccc(C[C@@H]2CNCCN2CCc2cc(C(F)(F)F)cc(C(F)(F)F)c2)cc1	0%	24	-1%[2.33 µM]	-34%	25%	u
COc1cccc(NC(=O)CSC2=Nc3ccccc3C3=NC(CCC(=O)NCCc4ccccc4)C(=O)N23)c1 (stereo not given)	-10%	x	13%[59 µM]	-17%	-2%	x
Cc1cc(NC(=O)CN2CCN(c3ccc(O)cc3)CC2)no1	-11%	x	15%[0.501 µM]	89µM*	u	0%
Nc1ccc(Nc2ccncc2)cc1	x	-8	x	x	x	x

Compound activity as filed in PubChem BioAssay.
